# Screening results as filed in PubChem.
# TcdB GH inh – TcdB glycohydrolase inhibitors, primary screen, biochemical, single point, plate reader; Toxin B (Clostridioides difficile), P18177; TcdB glycohydrolase enzymatic assay; inhibition, % at 9.99 µM; 350,000 tested, 0.24% active; AID 652162, 2013; in the data active means inhibition above about 10%
# PriA SSB inh – inhibitors of Klebsiella pneumoniae PriA binding to SSB C-terminal tail, primary screen, biochemical, AlphaScreen; inhibition, % at 33 µM; AlphaScreen SSBct-PriA binding, biotinylated peptide; AID 1272365, 2023; 430,000 tested, 0.6% active; PriA–SSB C-terminal tail interaction (Klebsiella pneumoniae); in the data active means inhibition mostly above about 37%, no sharp cut-off; inactive means mostly below about 20%;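 further: plate controls were negative control peptide for no effect and reference peptide for full effect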
# Vc quorum ag – inducers of Vibrio cholerae quorum light production without autoinducers, primary screen, BH1578 luxS cqsA deficient, single point | V. cholerae BH1578 lux reporter, luminescence, 6 h | activation, % at 18.7 µM | 350,000 tested, 0.16% active; in the data active means activation mostly above about 9.7%, no sharp cut-off
# CCHF vOTU inh – CCHFV vOTU protease inhibitors, primary screen, biochemical, Pep-AMC substrate, fluorescence; inhibition, % at 11.5 µM; 370,000 tested, 0.55% active; in the data active means inhibition above about 30%; further: 0% = vehicle wells with enzyme and 100% = no enzyme wells
# 3CLpro inhibitor – SARS-CoV 3CLpro protease inhibitors, primary screen, biochemical, quenched FRET | recombinant SARS-CoV 3CLpro, quenched FRET peptide cleavage | inhibition, % at 6 µM | 290,000 tested, 0.14% active; in the data active means inhibition above about 12%
# DUSP3 inh – VHR1 phosphatase inhibitors, primary screen, biochemical, absorbance, uHTS. Dual specificity protein phosphatase 3 (Homo sapiens), P51452. recombinant VHR phosphatase, pNPP absorbance. inhibition, % at 13.3 µM. 290,000 tested, 0.52% active. AID 1654, 2009; in the data active means inhibition above about 50%
# An asterisk follows results filed as active; i = inactive; . = not tested or not shown; ! = a repeat was not active. Compounds with a hit are over-represented: about 1.3% of the library has one in this group of screens.
SMILES,TcdB GH inh,PriA SSB inh,Vc quorum ag,CCHF vOTU inh,3CLpro inhibitor,DUSP3 inh
O=C(CCCN1C(=O)c2cccc3cccc(c23)C1=O)Nc1ccc(-c2nc3ccccc3s2)cc1,.,-2,.,.,.,.
O=[N+]([O-])c1ccccc1S(=O)(=O)NCCc1csc(-c2ccc(Cl)cc2)n1,.,18,.,.,.,.
CCn1nc(C)c2c1c(=O)n(Cc1ccco1)c(=O)n2CC(=O)NCc1cccc(OC)c1,.,-17,.,.,.,.
C/[N+]([O-])=C/c1ccnc2c1ccc1cccnc12,.,148*,.,.,.,.
CCc1c(C)nc(SCC(=O)Nc2cc(Cl)ccc2OC)[nH]c1=O,.,-5,.,.,.,.
CNc1ccc(Br)cc(C(=O)/C=C/c2cc(OC)ccc2OC)c1=O,.,8,0,-1,0,0
Cc1nnc(Nc2cccnc2)[nH]c1=O,.,-8,.,.,.,.
CNc1n[nH]c(=S)s1,24*,7,1,-7,1,21
O=C(Nc1ccc2c(c1)OCO2)c1c[nH]c(=O)n(-c2ccc(F)cc2)c1=O,1,38*!,i,9,1,-5
CCCCN1C(=S)NC[C@@H]1Cc1ccccc1,1,3,i,14,-3,-8
O=C(O)c1ccc(N(Cc2ccccc2)S(=O)(=O)c2ccccc2)cc1,3,2,1,-12,3,59*!
CSC1CC2CCC(C1)N2C(=O)c1ccsc1 (stereo not drawn),.,94*,.,.,.,.
Cc1ccc(-n2cc(C(=O)NCCCOC(C)C)nn2)cc1,.,-15,.,.,.,.
COc1ccc(C2C3=C(CC(C)(C)CC3=O)N=C(SC)C2C#N)cc1OC (stereo not drawn),.,-10,.,.,.,.
O=C(O)COn1c(-c2ccc(Cl)cc2)nc2ccc(Cl)cc21,10*,-3,0,9,-2,3
O=C(CCCSc1ccc(Cl)cc1)Nc1ccc(Cl)cc1C(=O)c1ccccc1,.,-44,.,.,.,.
Cc1ccc(OCCNc2cc(N3CCN(CCO)CC3)ccc2[N+](=O)[O-])cc1C,.,55*,0,6,1,8
CC(=O)N1CCN(Cc2nc3cc(NC(=O)c4ccc(F)cc4)ccc3n2C)CC1,2,-8,0,0,3,57*
Cc1ccc(Cc2nnc(NC(=O)c3ccc(S(=O)(=O)N(C)C4CC4)cc3)o2)cc1C,.,11,.,.,.,.
CCOc1ccc(-n2ccnc2SCC(=O)Nc2nnc(CC)s2)cc1,.,9,-1,8,0,55*
CCCNC(=O)C1(C)CCCN(C(=O)c2ccccc2OC(F)(F)F)C1 (stereo not drawn),12*,.,0,-12,.,.
Cc1ccc2nc3c(cc(C(=O)NC4CCCCC4)c(=N)n3C3CCCCC3)c(=O)n2c1,0,-3,i,-67,-3,12
COc1ccc(-c2ccc(=O)n(CCCC(=O)Nc3nc(C)cs3)n2)cc1OC,.,-7,.,.,.,.
CCc1c(C)nc2n(c1=O)CC(C(=O)NCCc1c[nH]c3ccccc13)CS2 (stereo not drawn),.,-11,.,.,.,.
Cn1c(=O)c2c(O)cc(=O)n(-c3ccccc3)c2n(C)c1=O,.,-7,.,4,-4,51*
SMILES,TcdB GH inh,PriA SSB inh,Vc quorum ag,CCHF vOTU inh,3CLpro inhibitor,DUSP3 inh
CCOC(=O)c1ccc2ncc(-c3ccccc3)nc2c1,25*,-1,4,2,2,16
CCCN(CC1CC1)C(=O)CSc1nnc(-c2ccco2)n1N,.,.,.,.,-1,3
O=C(Cn1c(O)c(C=C2C=Nc3ccc(Br)cc32)sc1=O)N1CCCC1,.,8,.,.,.,.
O=C(NCCn1ncc2c(=O)n(Cc3ccc(Br)cc3)cnc21)c1ccc(F)cc1F,.,-1,.,.,.,.
COc1ccccc1-n1c(CCC(=O)O)ccc1-c1ccccc1,11*,-20,i,-3,-5,15
O=c1[nH]c(=O)n(Cc2ccccc2)c2nc(-c3ccco3)cc(C(F)(F)F)c12,.,-4,27*,-9,0,17
Cc1ccc(NS(=O)(=O)c2cccc3cccnc23)c(Br)c1,-10,4,i,10,-1,20
O=C(Nc1nnc(-c2ccc(Br)cc2)o1)c1cc(Cl)ccc1Cl,.,-1,.,.,.,.
CN1CCN(C(=O)C2CCN(c3ncnc4c3nc3n4CCCCC3)CC2)CC1,4,-3,i,-4,-1,11
O=C(NCc1ccco1)c1csc(Nc2cccc(Cl)c2)n1,.,-2,.,.,.,.
COc1ccccc1Nc1nc(Nc2ccccc2)nc(N)c1[N+](=O)[O-],.,1,.,.,.,.
Cc1ccc(OCCOC[C@@H](O)CN2CCN(CCN3C(=O)c4cccc5cccc(c45)C3=O)CC2)cc1C,.,36*,.,.,.,.
CCN1C(=O)CC(N2CCN(c3ccc(Cl)cc3)CC2)C1=O (stereo not drawn),.,-8,i,0,-1,12
CCCCNC(=S)NCc1ccc2[nH]c(C)cc2c1,0,50*!,-2,0,-2,-7
CC(C)(C)NC(=O)Nc1nnc(SCC(=O)Nc2ccc3c(c2)OCO3)s1,.,-4,.,.,.,.
CC1CN(C(=O)CCC(=O)NCCCN2C(C)CCCC2C)c2ccccc2O1 (stereo not drawn),-1,-7,i,-4,-7,53*
CCNC(=O)C[C@H]1CC[C@@H]2[C@H](COc3ccc(NC(=O)c4ccc5c(c4)OCO5)cc3C(=O)N2C)O1,13*,.,.,.,.,.
COc1ccccc1CNC(=O)C1CSC2(C)CCC(=O)N12 (stereo not drawn),-1,-7,i,-4,.,.
NCC(O)Cn1c2ccccc2c2ccccc21 (stereo not drawn),.,-5,.,.,.,.
CC1(C)Cc2c(sc3ncn4nnnc4c23)CO1,.,.,.,.,.,52*
Cc1ccc(C)c(S(=O)(=O)Nc2cc(SCC(=O)O)c(O)c3ccccc23)c1,.,10,0,.,10,-12
Cc1cc(NC(=O)C(=O)NCCc2ccc3c(c2)CCCN3C)c2ccccc2n1,.,42*,.,.,.,.
Cn1c(=O)c2c(nc3n2CC(c2ccc(F)cc2)=NN3Cc2c(F)cccc2Cl)n(C)c1=O,.,-7,.,.,.,.
CCCN1CCCc2cc(CCNS(=O)(=O)c3ccc(OC)cc3)ccc21,.,62*,.,.,.,.
COc1ccccc1Nc1nnc(SCc2cc(=O)n3ccsc3n2)s1,15*,2,0,21,0,12
SMILES,TcdB GH inh,PriA SSB inh,Vc quorum ag,CCHF vOTU inh,3CLpro inhibitor,DUSP3 inh
Cc1nc(C)c(-c2ccc(=O)n(CCNC(=O)c3c(-c4ccccc4Cl)noc3C)n2)s1,.,37*,.,.,.,.
Cc1cccc(S(=O)(=O)NCCOc2ccc(-c3cccs3)nn2)c1,.,-12,.,.,.,.
O=C(CCCSc1ccc(NC(=O)C2CC2)nn1)Nc1ccccc1Cl,.,-19,.,.,.,.
O=[N+]([O-])c1cccnc1Sc1ccc(Cl)cc1,1,52*,-18,-2,3,2
CC1(C)CC(=O)C(C=Nc2ccc(O)cc2)=C(O)C1,32*,-2,i,21,0,32
CCCN1CCN(C(=O)c2oc3c(Cl)cccc3c2C)CC1,0,2,0,3,-5,56*
